Source: PubChem BioAssay AID1159580 (chemical genetic matrix, 2015)
The campaign covered roughly 5,500 compounds. About 2,000 (36%) were called active. Another 18% or so got no clear call; they are omitted. Rule as the data show it: active = normalized growth mostly below about 0.91 (no sharp cut-off); inconclusive = no clear call, values can overlap the other calls; inactive = mostly above about 0.92. The list shows a part of the results.

Test: chemical genetic growth profiling, strain panel (AID 1159580);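 also: tested at 20 µM; growth read once vehicle control cultures reached saturation at 30 °C; 1 = growth at the plate median or of vehicle wells; lower values mean less growth of the strain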
Conditions: growth OD
[1] = S. cerevisiae deletion strains, locus YAL040C, strain CLN3, hits give low values
[2] = S. cerevisiae deletion strains, locus YCL061C, strain MRC1 (second series), hits give low values
[3] = S. cerevisiae deletion strains, locus YDR363W, strain ESC2, hits give low values
[4] = S. cerevisiae deletion strains, locus YER002W, strain NOP16, hits give low values
[5] = S. cerevisiae deletion strains, locus YNL128W, strain TEP1, hits give low values
[6] = S. cerevisiae deletion strains, locus YNL153C, strain GIM3, hits give low values
[7] = S. cerevisiae deletion strains, locus YNL175C, strain NOP13, hits give low values
[8] = S. cerevisiae deletion strains, locus YNL197C, strain WHI3, hits give low values
[9] = S. cerevisiae deletion strains, locus YNL224C, strain SQS1, hits give low values
[10] = S. cerevisiae deletion strains, locus YOR083W, strain WHI5 (second series), hits give low values
[11] = S. cerevisiae deletion strains, locus YGR078C, strain PAC10, hits give low values
[12] = S. cerevisiae deletion strains, locus YGR229C, strain SMI1, hits give low values
[13] = S. cerevisiae deletion strains, locus YJR075W, strain HOC1, hits give low values
[14] = S. cerevisiae deletion strains, locus YPL055C, strain LGE1, hits give low values
[15] = S. cerevisiae deletion strains, locus YPL241C, strain CIN2, hits give low values
[16] = S. cerevisiae deletion strains, locus YDL101C, strain DUN1, hits give low values
[17] = S. cerevisiae deletion strains, locus YHR030C, strain SLT2, hits give low values

Measured: normalized growth

CCCn1c(=O)c2[nH]c(-c3ccc(S(=O)(=O)O)cc3)nc2n(CCC)c1=O
inactive: [1] 0.994 | [2] 1.01 | [3] 0.958 | [4] 0.997 | [5] 1 | [6] 1.01 | [7] 0.985 | [8] 0.99 | [9] 1 | [10] 0.979

CC(C)CC(NP(=O)(O)O[C@@H]1O[C@@H](C)[C@H](O)[C@@H](O)[C@H]1O)C(=O)NC(Cc1c[nH]c2ccccc12)C(=O)O (some centres not stated)
inactive: [1] 1.01 | [2] 1.01 | [3] 1.01 | [4] 1 | [11] 1.02 | [12] 1.03 | [13] 1.03 | S. cerevisiae deletion strains, locus YMR307W, strain GAS1, hits give low values 0.994 | [5] 0.993 | [6] 1.04 | [7] 0.998 | [8] 1 | [9] 0.997 | [10] 1.01 | [14] 1.02 | [15] 1.01

O=C1NC(c2c(F)cccc2Cl)Nc2ccccc21 (configuration not stated)
inactive: S. cerevisiae deletion strains, locus YAL013W, strain DEP1, hits give low values 1.01 | S. cerevisiae deletion strains, locus YBR229C, strain ROT2, hits give low values 1.01 | S. cerevisiae deletion strains, locus YCL061C, strain MRC1, hits give low values 1.03 | [16] 1.02 | S. cerevisiae deletion strains, locus YDL134C, strain PPH21, hits give low values 1 | S. cerevisiae deletion strains, locus YDR150W, strain NUM1, hits give low values 0.987 | S. cerevisiae deletion strains, locus YEL061C, strain CIN8, hits give low values 1 | [11] 1.03 | [12] 0.988 | [17] 1 | S. cerevisiae deletion strains, locus YHR087W, strain rtc3, hits give low values 1.02 | S. cerevisiae deletion strains, locus YJL187C, strain SWE1, hits give low values 1 | S. cerevisiae deletion strains, locus YJR043C, strain POL32, hits give low values 0.998 | [13] 0.998 | S. cerevisiae deletion strains, locus YKL190W, strain CNB1, hits give low values 1.01 | S. cerevisiae deletion strains, locus YLR039C, strain RIC1, hits give low values 0.94 | S. cerevisiae deletion strains, locus YLR058C, strain SHM2 (second series), hits give low values 1.02 | S. cerevisiae deletion strains, locus YLR085C, strain ARP6, hits give low values 0.984 | S. cerevisiae deletion strains, locus YLR262C, strain YPT6, hits give low values 0.926 | S. cerevisiae deletion strains, locus YML094W, strain GIM5, hits give low values 1.05 | S. cerevisiae deletion strains, locus YMR219W, strain ESC1, hits give low values 1 | S. cerevisiae deletion strains, locus YMR263W, strain SAP30, hits give low values 0.978 | [6] 1.01 | S. cerevisiae deletion strains, locus YNL298W, strain CLA4 (second series), hits give low values 0.979 | S. cerevisiae deletion strains, locus YNL322C, strain KRE1, hits give low values 1 | S. cerevisiae deletion strains, locus YNR030W, strain Alg12, hits give low values 1.02 | [14] 1 | [15] 1.04 | S. cerevisiae deletion strains, locus YPR135W, strain CTF4, hits give low values 1.06 | S. cerevisiae strains, strain wild type, hits give low values 1.01

O=C1/C(=C/c2c(F)cccc2Cl)Cc2ccccc21
active: S. cerevisiae deletion strains, locus YLR113W, strain HOG1, hits give low values 0.834
inactive: S. cerevisiae deletion strains, locus YAR019C, strain CDC15, hits give low values 0.965 | S. cerevisiae deletion strains, locus YBL105C, strain PKC1, hits give low values 0.965 | S. cerevisiae deletion strains, locus YBR135W, strain CKS1, hits give low values 0.959 | S. cerevisiae deletion strains, locus YBR136W, strain MEC1, hits give low values 0.962 | S. cerevisiae deletion strains, locus YBR160W, strain CDC28, hits give low values 0.964 | S. cerevisiae deletion strains, locus YDL017W, strain CDC7, hits give low values 0.963 | S. cerevisiae deletion strains, locus YDL028C, strain MPS1, hits give low values 0.96 | [16] 0.96 | S. cerevisiae deletion strains, locus YDL108W, strain KIN28, hits give low values 0.967 | S. cerevisiae deletion strains, locus YDL132W, strain cdc53, hits give low values 0.96 | S. cerevisiae deletion strains, locus YDL214C, strain PRR2, hits give low values 0.96 | S. cerevisiae deletion strains, locus YDR052C, strain DBF4, hits give low values 0.977 | S. cerevisiae deletion strains, locus YDR054C, strain cdc34, hits give low values 0.961 | S. cerevisiae deletion strains, locus YDR226W, strain ADK1, hits give low values 0.967 | S. cerevisiae deletion strains, locus YDR477W, strain SNF1, hits give low values 0.945 | S. cerevisiae deletion strains, locus YER123W, strain YCK3, hits give low values 0.876 | S. cerevisiae deletion strains, locus YER133W, strain GLC7, hits give low values 0.948 | S. cerevisiae deletion strains, locus YFL009W, strain cdc4, hits give low values 0.961 | S. cerevisiae deletion strains, locus YFL029C, strain CAK1, hits give low values 0.961 | S. cerevisiae deletion strains, locus YFR003C, strain YPI1, hits give low values 0.962 | S. cerevisiae deletion strains, locus YFR019W, strain FAB1, hits give low values 0.903 | S. cerevisiae deletion strains, locus YFR028C, strain CDC14, hits give low values 0.96 | S. cerevisiae deletion strains, locus YGR040W, strain KSS1, hits give low values 0.947 | S. cerevisiae deletion strains, locus YGR052W, strain FMP48, hits give low values 0.974 | S. cerevisiae deletion strains, locus YGR092W, strain DBF2, hits give low values 0.841 | [17] 0.882 | S. cerevisiae deletion strains, locus YHR079C, strain IRE1, hits give low values 0.884 | S. cerevisiae deletion strains, locus YHR082C, strain KSP1, hits give low values 0.916 | S. cerevisiae deletion strains, locus YHR205W, strain SCH9, hits give low values 0.871 | S. cerevisiae deletion strains, locus YIL147C, strain SLN1, hits give low values 0.963 | S. cerevisiae deletion strains, locus YJL095W, strain BCK1, hits give low values 0.927 | S. cerevisiae deletion strains, locus YJL128C, strain PBS2, hits give low values 0.929 | S. cerevisiae deletion strains, locus YJL157C, strain FAR1, hits give low values 0.945 | S. cerevisiae deletion strains, locus YJR016C, strain ILV3, hits give low values 0.965 | S. cerevisiae deletion strains, locus YJR066W, strain TOR1 (second series), hits give low values 0.906 | S. cerevisiae deletion strains, locus YJR066W, strain TOR1, hits give low values 0.892 | S. cerevisiae deletion strains, locus YKL048C, strain ELM1, hits give low values 0.968 | S. cerevisiae deletion strains, locus YKL067W, strain YNK1, hits give low values 0.961 | S. cerevisiae deletion strains, locus YKL101W, strain HSL1, hits give low values 0.965 | S. cerevisiae deletion strains, locus YKL193C, strain SDS22, hits give low values 0.961 | S. cerevisiae deletion strains, locus YKL203C, strain TOR2, hits give low values 1.03 | S. cerevisiae deletion strains, locus YLR133W, strain CKI1, hits give low values 0.955 | S. cerevisiae deletion strains, locus YLR403W, strain SFP1, hits give low values 0.927 | S. cerevisiae deletion strains, locus YML070W, strain DAK1, hits give low values 0.929 | S. cerevisiae deletion strains, locus YMR001C, strain CDC5, hits give low values 0.961 | S. cerevisiae deletion strains, locus YMR205C, strain PFK2 (second series), hits give low values 0.956 | S. cerevisiae deletion strains, locus YMR277W, strain FCP1, hits give low values 0.963 | S. cerevisiae deletion strains, locus YNL006W, strain LST8, hits give low values 0.97 | S. cerevisiae deletion strains, locus YNL020C, strain ARK1, hits give low values 0.947 | S. cerevisiae deletion strains, locus YNL161W, strain CBK1, hits give low values 0.965 | S. cerevisiae deletion strains, locus YNL183C, strain NPR1, hits give low values 0.9 | S. cerevisiae deletion strains, locus YNL207W, strain RIO2, hits give low values 0.965 | S. cerevisiae deletion strains, locus YNL222W, strain SSU72, hits give low values 0.965 | S. cerevisiae deletion strains, locus YNL307C, strain MCK1 (second series), hits give low values 0.885 | S. cerevisiae deletion strains, locus YOL078W, strain AVO1, hits give low values 0.962 | S. cerevisiae deletion strains, locus YOL136C, strain PFK27, hits give low values 0.92 | S. cerevisiae deletion strains, locus YOR061W, strain CKA2, hits give low values 0.942 | S. cerevisiae deletion strains, locus YOR119C, strain RIO1, hits give low values 0.952 | S. cerevisiae deletion strains, locus YOR231W, strain MKK1, hits give low values 0.92 | S. cerevisiae deletion strains, locus YOR329C, strain SCD5, hits give low values 0.963 | S. cerevisiae deletion strains, locus YPL031C, strain PHO85, hits give low values 0.928 | S. cerevisiae deletion strains, locus YPL153C, strain RAD53, hits give low values 0.947 | S. cerevisiae deletion strains, locus YPL204W, strain HRR25, hits give low values 0.927 | S. cerevisiae deletion strains, locus YPL209C, strain IPL1, hits give low values 0.968 | S. cerevisiae deletion strains, locus YPL256C, strain CLN2, hits give low values 0.887 | S. cerevisiae deletion strains, locus YPR025C, strain CCL1, hits give low values 0.957 | S. cerevisiae deletion strains, locus YPR106W, strain ISR1, hits give low values 0.957 | S. cerevisiae deletion strains, locus YPR111W, strain DBF20, hits give low values 0.957 | S. cerevisiae deletion strains, strain NNK1, hits give low values 0.943 | S. cerevisiae deletion strains, strain TSCII, hits give low values 0.962
